Measured values taken from PubChem BioAssay (NCATS).
Where “and” joins values, the source holds several entries; their conditions need not be identical. Identical values can stand only once. Records with an inconclusive call do not appear. A number with no mark means an inactive call. Calls of active or inactive are those of the source. The call rests on the fitted dose curve; in most records, active means well fitted cell-killing curve with a large enough effect; inconclusive means small, poorly fitted or top-dose-only effect, or effect the other way; inactive means flat fitted curve, though single readings scatter.

The molecules below were run on Tov112D (assay: Primary qHTS to identify gynecologic anti-cancer compounds using libraries of approved drugs and bioactive compounds (AID 1345084; further: nearly all actives have a fitted effect of over 55% in size)). Details: Gynecologic cancer cell panel viability, ATPlite luminescence, 48 h; series mostly up to 57.5 µM; activity change, negative = cytotoxicity: at the top concentration.
In short: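 Five-point cytotoxicity, 48 h drug exposure at 37 C, 5% CO2, on cells seeded 16 h beforehand. ATP content read by ATPlite luminescence.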
On the % scale 0 is the no-effect control and ±100 the full control effect; potency means the concentration at half of the fitted maximal effect.

SMILES	activity change, negative = cytotoxicity [%]	Potency
CCc1cncnc1N1CCN(Cc2nc3ccc(C(F)(F)F)cc3[nH]2)CC1	-12.4	–
N#CC[C@H](C1CCCC1)n1cc(-c2ncnc3[nH]ccc23)cn1	-0.0193	–
Cn1cnc([N+](=O)[O-])c1Sc1ncnc2nc[nH]c12	–	5.62 µM (active) and 7.08 µM (active)
O=C(NOC[C@H](O)CO)c1ccc(F)c(F)c1Nc1ccc(I)cc1F	-25.3	–
CCC(C)(C)C(=O)O[C@H]1C[C@@H](C)C=C2C=C[C@H](C)[C@H](CC[C@@H]3C[C@@H](O)CC(=O)O3)[C@H]21	-28.4	–
Cc1oncc1C(=O)Nc1ccc(C(F)(F)F)cc1	–	20 µM (active)
CCc1cc(Nc2nccc(-c3c(-c4ccc(OC)c(C(=O)Nc5c(F)cccc5F)c4)nc4ccccn34)n2)c(OC)cc1N1CCC(N2CCN(S(C)(=O)=O)CC2)CC1	0.0648	–
COc1ccccc1[C@H](c1cccc2ccccc12)[C@@](C)(C#N)C(=O)N1CCC(c2cccc(C(F)(F)F)c2)CC1	3.92	–
C#Cc1cccc(Nc2ncnc3cc(OCCOC)c(OCCOC)cc23)c1	-18.8	–
Nc1nc2c(ncn2COCCO)c(=O)[nH]1	-0.188	–
CS(=O)(=O)c1cccc(CNc2nc(Nc3ccc4c(c3)CCC(=O)N4)ncc2C(F)(F)F)c1	-23	–
CCOc1ccn(-c2ccc(F)cc2)c(=O)c1C(=O)Nc1ccc(Oc2ccnc(N)c2Cl)c(F)c1	-28.8	–
CC1(C)CNc2cc(NC(=O)c3cccnc3NCc3ccncc3)ccc21	-9.44	–
N[C@@H]1CONC1=O	-1.07	–
CNCc1ccc(-c2[nH]c3cc(F)cc4c3c2CCNC4=O)cc1	-3.21	–
S=C(NCc1ccc2c(c1)OCO2)N1CCN(c2ncnc3c2oc2ccccc23)CC1	-20.5	–
NC[C@H](O)c1ccc(O)c(O)c1	0.152	–
CNC(=O)c1ccccc1Sc1ccc2c(/C=C/c3ccccn3)n[nH]c2c1	–	8.91 µM (active)
CCCS(=O)(=O)Nc1ccc(F)c(C(=O)c2c[nH]c3ncc(Cl)cc23)c1F	9.01	–
Cc1ccc(-n2nc(C(C)(C)C)cc2NC(=O)Nc2ccc(OCCN3CCOCC3)c3ccccc23)cc1	-13.3	–
Oc1ccc(C2CNCCc3c2cc(O)c(O)c3Cl)cc1 (stereo unspecified)	-12	–
